# Among all 1,100 compounds or so, about 350 (32%) were called active. How the calls were made is not given here. The list is a sample of the results. Measured potencies and affinities stand elsewhere.
# Assay: CEM21 lymphoblast cell cytotoxicity, dose response, cytotoxicity control for viral fusion inhibitor project, CellTiter-Glo luminescence, cherry-picked (AID 652042)
# Settings: CEM21 cells viability, CellTiter-Glo ATP luminescence, 24 h; series mostly up to 35 µM
row,SMILES,"activity change, negative = cytotoxicity"
1,CCN1C(=O)[C@H]2[C@H]3CN=C(SCc4ccc(Cl)cc4)N3[C@@](CC)(C(=O)OC)[C@H]2C1=O,inactive
2,O=C(Nc1cc(Cl)cc(Cl)c1)C(c1ccccc1)N1CCCCC1 (stereo not given),inactive
3,Cc1onc(-c2ccccc2)c1C(=O)OCCOc1cccc(Cl)c1,inactive
4,CCn1c(C)cc(C(=O)CN2C(=O)c3ccccc3S2(=O)=O)c1C,inactive
5,O=C(Nc1cc2c3c(c1)CC(=O)N3CCC2)c1ccc(Cl)cc1,inactive
6,CN(c1ccccc1)S(=O)(=O)c1ccc(Cl)c(C(=O)Nc2nc3ccccc3[nH]2)c1,inactive
7,O=C(NCCCc1nc2ccccc2[nH]1)c1ccco1,inactive
8,CCNC(=O)C[C@H]1CC[C@@H]2[C@@H](COc3ccc(NC(=O)Nc4cccc(OC)c4)cc3C(=O)N2C)O1,inactive
9,Cc1[nH]c2ccccc2c1/C=N\NC(=O)c1ccccc1Cl,inactive
10,COc1cccc(-c2noc(C3CCCN(S(=O)(=O)c4cccc(Cl)c4C)C3)n2)c1 (stereo not given),inactive
11,CCOc1cccc(N(C(=O)Cc2cccs2)C(C(=O)NC2CCCCC2)c2cccn2C)c1 (stereo not given),inactive
12,Cc1ccc2c(c1)C(=C(C#N)C#N)CCN2,inactive
13,COc1ccc(C(=O)CN2C(=O)c3ccccc3S2(=O)=O)cc1,inactive
14,COc1cc(/C=N/NS(=O)(=O)c2ccc(C)cc2)ccc1OCc1cccc(C(=O)O)c1,inactive
15,COC(=O)C1(C(=O)OC)C[C@H](c2ccc(OC)cc2)N(Cc2ccccc2OC)[C@@H]1c1ccccc1,inactive
16,CCOc1ccccc1CNc1ncnc2ccc(-c3c(C)noc3C)cc12,inactive
17,CCCCn1c(CN(C)Cc2ccccc2)nc2c1c(=O)n(C)c(=O)n2C,inactive
18,CCCNC(=O)C[C@H]1C[C@H]2c3cc(NC(=O)CN(C)C)ccc3O[C@H]2[C@@H](CO)O1,inactive
19,CC[C@@]1(C(=O)OC)N[C@H](CN(C)C(=O)Nc2ccc(C(F)(F)F)cc2)[C@@H]2C(=O)N(Cc3ccccc3)C(=O)[C@@H]21,inactive
20,COC(=O)[C@]12CCCCC=C1N(Cc1ccco1)C(=O)[C@H](CC(=O)NCCc1ccccc1OC)C2,inactive
21,Cn1c(=O)oc2cc(S(=O)(=O)NCc3ccncc3)ccc21,inactive
22,OCCN1CCN(C(=S)c2ccc(-c3ccccc3)cc2)CC1,inactive

row,SMILES,"activity change, negative = cytotoxicity"
1,CC1CCCN(C(=O)c2ccc(S(=O)(=O)N3CCC(c4nc5ccccc5s4)CC3)cc2)C1 (stereo not given),inactive
2,Cn1cc(S(=O)(=O)N2CCOCC2)cc1C(=O)Nc1cccc(Cl)c1,inactive
3,Cn1c(C(=O)N2CCN(c3nc4ccccc4s3)CC2)cc2sccc21,inactive
4,CN(CC(=O)NCCc1ccc(S(N)(=O)=O)cc1)CC(=O)Nc1ccc(Cl)c(C(F)(F)F)c1,inactive
5,CCN(C[C@H]1N[C@@](C)(C(=O)OC)[C@H]2C(=O)N(Cc3ccccc3)C(=O)[C@@H]12)C(=O)Nc1ccccc1,inactive
6,Nc1ncn([C@H]2C[C@H](O)[C@@H](CO)O2)c(=O)n1,inactive
7,Nc1nc2c(ncn2[C@@H]2O[C@H](C(=O)NCC(c3ccccc3)c3ccccc3)[C@@H](O)[C@H]2O)c(=O)[nH]1,inactive
8,CCc1cc2c(NCc3ccco3)ncnc2s1,inactive
9,COc1ccccc1-c1c(-c2ccc(O)cc2O)n[nH]c1C(F)(F)F,inactive
10,C=C1CCN([C@H](C(=O)OCc2ccc(C)cc2)C(C)C)S(=O)(=O)c2ccccc21,inactive
11,COC(=O)[C@]1(C)N[C@H](CN(C)S(=O)(=O)c2ccc(-c3ccccc3)cc2)[C@@H]2C(=O)N(Cc3ccccc3)C(=O)[C@@H]21,inactive
12,O=C(NCc1ccco1)c1ccc(Cn2c(=O)c3ccccc3n(Cc3ccc(Cl)cc3)c2=O)cc1,inactive
13,COc1ccc(CCN(Cc2cccs2)S(=O)(=O)c2ccc(-n3cnnn3)cc2)cc1OC,inactive
14,Nc1c(S(=O)(=O)c2cccs2)c2nc3ccccc3nc2n1CCc1ccccc1,inactive
15,CCOC(=O)[C@@H]1[C@H]2COc3ccc(Br)cc3[C@@H]2N2C(=O)N(c3cccc(F)c3)C(=O)[C@@]12C,inactive
16,Cn1c(=O)c2c(nc(Oc3ccc4ccccc4c3)n2C)n(C)c1=O,inactive
17,COc1cc(/C=N/O)ccc1OCc1ccc(C(=O)O)cc1,inactive
18,COc1ccc(/C=C/c2nc(S(=O)(=O)c3ccccc3)c(NCCCN(C)C)o2)cc1OC,inactive
19,O=C(Nc1cc(Cl)cc(Cl)c1)C1CCC(=O)N1Cc1ccccc1Cl (stereo not given),inactive
20,CCCNC(=O)N1[C@H](C#N)[C@H](c2ccc(-c3cccc(OC)c3)cc2)[C@@H]1CO,inactive
21,CN(C)C(=O)CCC(=O)N1CCCC(C(=O)c2ccc3c4c(cccc24)CC3)C1 (stereo not given),inactive
22,O=C(C[C@H]1C[C@H]2c3cc(NC(=O)NC4CCCC4)ccc3O[C@H]2[C@@H](CO)O1)NC1CCCCC1,inactive

row,SMILES,"activity change, negative = cytotoxicity"
1,COC(=O)[C@@]12CCCN1[C@H](c1ccc(-c3ccc(F)cc3)c(OC)c1)[C@H]1C(=O)N(C)C(=O)[C@H]12,inactive
2,O=C(c1ccccc1)N1CCN(c2ncnc3sc4c(c23)CCC4)CC1,inactive
3,CCN(Cc1nc2cc(Cl)ccc2c(=O)[nH]1)C(=O)c1cc(C2CC2)nn1-c1ccccc1,inactive
4,Cc1cc(C)c(CN2CCN(C(=O)Cn3cnc4c(NCc5ccccc5)ncnc43)CC2)c(C)c1,inactive
5,O=C(Cn1ncc2c(=O)oc3ccccc3c21)N1CCC(N2CCCCC2)CC1,inactive
6,CCOC(=O)C1CCN(C(=O)c2ccc3c(c2)C(=O)N(c2ccccc2C)C3=O)CC1,inactive
7,COc1ccccc1[C@@H]1C(c2ccc(F)cc2)=NN(c2ccccc2)[C@H]1C(=O)N1CCOC1=O,inactive
8,COc1ccccc1CN1C(=O)CN(C2CCCCCC2)C(=O)C1c1ccc(F)cc1 (stereo not given),inactive
9,CCN(C1CCCCC1)S(=O)(=O)c1ccc(S(=O)(=O)NCc2ccncc2)cc1,inactive
10,CC[C@@]12C(=O)N(c3ccccc3)C(=O)N1[C@H](c1ccc(OC)cc1)[C@@H]1C(=O)N(C(C)(C)C)C(=O)[C@@H]12,inactive
11,Cc1nc2sccn2c1-c1csc(NCc2ccccc2)n1,inactive
12,O=C(CN(Cc1ccccc1)S(=O)(=O)c1ccc(F)cc1)NCCC1=CCCCC1,inactive
13,O=C(CN(Cc1ccccc1F)S(=O)(=O)c1ccc(Cl)cc1)NCCC1=CCCCC1,inactive
14,COc1ccc(NC(=O)Nc2ccc3c(c2)CC(=O)N([C@@H](C)CO)C[C@H](C)[C@H](CN(C)S(=O)(=O)c2cccs2)O3)cc1,inactive
15,COc1ccc(CN(C)C[C@@H]2Oc3ccc(NC(=O)Nc4ccc(OC)cc4)cc3C(=O)N([C@H](C)CO)C[C@@H]2C)cc1,inactive
16,C[C@H](CO)N1C[C@H](C)[C@H](CN(C)S(=O)(=O)c2ccc(Cl)cc2)Oc2ccc(NC(=O)Nc3ccc4c(c3)OCO4)cc2C1=O,inactive
17,C[C@H]1CN([C@@H](C)CO)C(=O)c2cc(NC(=O)Nc3ccc4c(c3)OCO4)ccc2O[C@H]1CN(C)S(=O)(=O)c1ccc(F)cc1,inactive
18,C[C@H](CO)N1C[C@H](C)[C@H](CN(C)CC2CC2)Oc2ccc(NC(=O)Nc3ccc4c(c3)OCO4)cc2CC1=O,inactive
19,C[C@H](CO)N1C[C@H](C)[C@H](CN(C)S(=O)(=O)c2ccccc2)Oc2ccc(NC(=O)Nc3ccccc3)cc2CC1=O,inactive
20,COc1ccc(S(=O)(=O)Nc2ccc3c(c2)CC(=O)N([C@H](C)CO)C[C@H](C)[C@H](CN(C)S(=O)(=O)c2ccc(F)cc2)O3)cc1,inactive
21,CC(C)NC(=O)Nc1ccc2c(c1)CC(=O)N([C@H](C)CO)C[C@H](C)[C@H](CN(C)S(=O)(=O)c1cccs1)O2,inactive
22,COc1ccc(Cl)cc1CC1(C)C(=O)Nc2ccc(S(=O)(=O)NC3CCCCC3)cc21 (stereo not given),inactive

row,SMILES,"activity change, negative = cytotoxicity"
1,O=C(c1ccccc1)N1CCC(c2nc(-c3ccc(S(=O)(=O)NCC4CCCO4)cc3)no2)CC1 (stereo not given),inactive
2,CC1CCN(C(=O)c2ncn3c2C(=O)N[C@H](C)C3)CC1,inactive
3,Cc1nc2ncnn2c(N2CCCC(C(=O)Nc3ccc4c(c3)CCC4)C2)c1C (stereo not given),inactive
4,O=C(Nc1ccc2c(c1)CCC2)C1CCN(c2c3c(nc4ncnn24)CCC3)CC1,inactive
5,Oc1ccc(CNc2ccccc2F)c2cccnc12,inactive
6,N#C/C(=N\Nc1ccc(Cl)cc1)C(=O)c1ccccc1,inactive
7,O=C1c2cccc(OCc3ccc(F)cc3)c2CCN1Cc1ccccc1,inactive
8,NC(=S)c1ccc(OCCCc2ccccc2)cc1,inactive
9,C[C@@]12C(=O)N(CCc3c[nH]c4ccccc34)CC(=O)N1[C@H]1c3ccccc3OC[C@@H]1[C@@H]2c1ccccc1,inactive
10,C[C@@]12C(=O)N(CC3CCCO3)CC(=O)N1[C@H]1c3cc(Cl)ccc3OC[C@@H]1[C@@H]2c1ccccc1 (stereo not given in full),inactive
11,COC(=O)CCn1nnc(-c2ccc(C(C)C)cc2)n1,inactive
12,COCC(=O)Nc1ccc2c(c1)C(=O)N(C)[C@H]1CC[C@H](CC(=O)NC3CCCC3)O[C@H]1CO2,inactive
13,CC1=CC(C)(C)N(C(=O)c2ccccc2)c2ccc(C)cc21,inactive
14,COCC(=O)Nc1ccc2c(c1)C(=O)N(C)C[C@@H](OC)[C@@H](C)CN(C)[C@H](C)CO2,inactive
15,CCOC1=C2[C@@H](CN(S(=O)(=O)c3ccccc3C)[C@H]2c2ccc(Cl)cc2)[C@H]2C(=O)NC(=O)[C@H]2C1,inactive
16,Cc1sc2ncnc(N3CCC(C(=O)Nc4cc(S(C)(=O)=O)ccc4Cl)CC3)c2c1C,inactive
17,COC(=O)C1=C(C)N(CC2CC2)C(=O)N[C@H]1c1ccc(Br)cc1,inactive
18,O=C(NCc1ccco1)c1ccc(Cn2c(=O)c3sccc3n(Cc3cccc(F)c3)c2=O)cc1,inactive
19,CC[C@@]1(C(=O)OC)N[C@H](CN(C)C(=O)COc2ccccc2)[C@@H]2C(=O)N(Cc3ccccc3)C(=O)[C@@H]21,inactive

# From PubChem BioAssay AID652042 (Broad Institute, 2013)
